Source: PubChem BioAssay
Unmarked numbers belong to inactive results. Calls of active or inactive are those of the source. Cut-off read from the data, not from the text of the source, unless noted: active = inhibition above about 30%; inactive = the rest. Square brackets hold non-standard residues; d marks the D form. Peptide text beside a SMILES is read from it. NMeY = CN[C@@H](Cc1ccc(O)cc1)C(=O)O; NMeF = CN[C@@H](Cc1ccccc1)C(=O)O; 2Abz = Nc1ccccc1C(=O)O

What was measured:
[1] = target: Nuclear receptor coactivator 3 (Homo sapiens) (UniProt Q9Y6Q9); assay: SRC3 coactivator transcriptional activity inhibitors, confirmation, cell-based, luminescence, quadruplicate (AID 588792;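 active = mean inhibition over 43.08%, the solvent-only control mean plus 3 SD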;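 note: 0% = DMSO treated cells and 100% = gossypol at 36 µM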); conditions: HEK293 GAL4-SRC3 luciferase reporter, at 3.6 µM, hits give high values
[2] = test system: transactivating tegument protein VP16 (Human herpesvirus 1), Gal4-VP16 luciferase reporter; assay: VP16 transactivation inhibitors, counter-screen for SRC3 inhibitor project, cell-based, luminescence, high throughput (AID 588794); conditions: mammalian cells, VP16-driven luciferase reporter luminescence; at 3.6 µM; hits give high values

Nuclear receptor coactivator 3 (Homo sapiens), sequence (Q9Y6Q9 whole entry, looked up, the tested form may be a part): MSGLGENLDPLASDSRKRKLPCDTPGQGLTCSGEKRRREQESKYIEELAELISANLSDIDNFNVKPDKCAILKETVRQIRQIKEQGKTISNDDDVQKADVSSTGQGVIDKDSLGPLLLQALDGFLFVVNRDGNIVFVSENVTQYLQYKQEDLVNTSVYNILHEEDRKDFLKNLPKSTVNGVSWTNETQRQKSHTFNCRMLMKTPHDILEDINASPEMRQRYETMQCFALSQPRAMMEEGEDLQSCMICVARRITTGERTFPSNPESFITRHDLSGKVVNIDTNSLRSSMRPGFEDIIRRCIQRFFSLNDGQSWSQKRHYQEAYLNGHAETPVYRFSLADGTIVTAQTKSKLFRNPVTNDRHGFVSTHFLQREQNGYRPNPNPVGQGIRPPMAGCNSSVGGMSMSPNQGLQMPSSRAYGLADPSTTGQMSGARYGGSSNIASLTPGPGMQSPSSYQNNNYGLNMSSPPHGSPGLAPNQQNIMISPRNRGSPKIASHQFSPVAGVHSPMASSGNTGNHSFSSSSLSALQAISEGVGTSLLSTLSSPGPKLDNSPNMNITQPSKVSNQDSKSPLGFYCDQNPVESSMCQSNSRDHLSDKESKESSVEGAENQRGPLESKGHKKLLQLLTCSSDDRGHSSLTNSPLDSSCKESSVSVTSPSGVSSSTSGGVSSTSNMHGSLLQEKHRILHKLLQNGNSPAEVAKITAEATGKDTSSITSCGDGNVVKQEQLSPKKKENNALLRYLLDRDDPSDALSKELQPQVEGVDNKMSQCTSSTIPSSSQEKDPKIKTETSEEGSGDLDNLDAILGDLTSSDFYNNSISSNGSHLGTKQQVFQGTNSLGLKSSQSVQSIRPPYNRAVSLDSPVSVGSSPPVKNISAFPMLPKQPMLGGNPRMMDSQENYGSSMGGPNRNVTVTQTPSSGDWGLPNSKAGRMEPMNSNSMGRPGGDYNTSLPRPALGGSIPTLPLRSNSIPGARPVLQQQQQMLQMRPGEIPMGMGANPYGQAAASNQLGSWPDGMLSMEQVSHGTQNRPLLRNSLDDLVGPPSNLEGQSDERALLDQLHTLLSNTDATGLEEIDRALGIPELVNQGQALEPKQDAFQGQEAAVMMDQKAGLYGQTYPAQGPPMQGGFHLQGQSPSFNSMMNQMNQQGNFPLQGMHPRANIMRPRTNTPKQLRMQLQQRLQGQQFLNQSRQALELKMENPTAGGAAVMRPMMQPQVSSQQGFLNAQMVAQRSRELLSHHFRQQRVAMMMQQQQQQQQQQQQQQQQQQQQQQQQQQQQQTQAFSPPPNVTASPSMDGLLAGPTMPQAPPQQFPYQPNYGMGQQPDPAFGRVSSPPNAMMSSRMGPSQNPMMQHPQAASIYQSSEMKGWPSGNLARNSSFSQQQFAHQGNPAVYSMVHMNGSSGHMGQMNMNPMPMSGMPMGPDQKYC

Row | SMILES | inhibition [1] | inhibition [2]
1 | O=C(NN=Cc1ccccc1O)c1cccc([N+](=O)[O-])c1 | 52.8% (active) | 51.8% (active)
2 | Cc1cccc(NC(=O)c2cc(-c3cccnc3)nc3c(C)cccc23)n1 | 7.37% | 1.11%
3 | Cc1cccn2c(CNCC3(c4ccccc4)CCCC3)c(C(=O)N3CCOCC3)nc12 | 7.17% | 6.26%
4 | CCSc1nnc(NC(=O)C(CC)(C(F)(F)F)C(F)(F)F)s1 | 7.54% | 19.6%
5 | CC(C)C[C@@H]1NC(=O)[C@H](Cc2ccccc2)N(C)C(=O)[C@H](C)NC(=O)c2ccccc2NC(=O)[C@H](Cc2ccc(O)cc2)N(C)C1=O (cyclo([2Abz]A[NMeF]L[NMeY])) | 18.1% | 17.5%
6 | Cc1ccc(NC(=O)C2CCN(c3ncnc4c3nc3n4CCCCC3)CC2)cc1Cl | -20.6% | -3.54%
7 | O=C(NC1CCCC1)C(c1ccncc1)N(Cc1ccccc1)C(=O)Cc1cccs1 (stereo not given) | 2.62% | -0.83%
8 | CCOc1ccc(N2C(=O)/C(=C/c3cc(OC)c(OC)c(OC)c3)N(CC(=O)OC)C2=S)cc1 | 18.9% | 12.7%
9 | CCN(CC)S(=O)(=O)c1cccc(NC(=O)Nc2cccc(C(F)(F)F)c2)c1 | 13.9% | 18%
10 | CC(C)C(=O)N1CCN(c2ccc(NC(=O)COc3ccccc3[N+](=O)[O-])cc2)CC1 | 12.7% | 28.6%
11 | CCOC(=O)c1c(Nc2ccccc2OCCOC)n[nH]c1C | -0.73% | -0.92%
12 | NC(=O)CC(NC(=O)c1cccc(Br)c1)c1ccc(NC2CCN(Cc3ccccc3)CC2)c([N+](=O)[O-])c1 (stereo not given) | -3.11% | -4.06%
13 | COn1c(C)c(C(C)=O)c2c3nonc3ccc21 | 22.5% | 33.5% (active)
14 | COc1ccc(NC(=O)N(C)C[C@H]2Oc3c(NC(=O)Nc4ccc(C(F)(F)F)cc4)cccc3C(=O)N([C@H](C)CO)C[C@@H]2C)cc1 | 10.2% | -6.34%
15 | COc1ccccc1NS(=O)(=O)c1cc(NC(=O)c2ccc(Cl)nc2)ccc1Cl | 9.43% | 30.7% (active)
16 | CC(=O)c1c(C)[nH]c(C(=O)OCC(=O)Nc2c(C)cccc2C)c1C | 16.8% | 13.5%
17 | CCCn1nc(C(=O)NCC2COc3ccccc3O2)c2ccccc2c1=O (stereo not given) | 9.61% | 3.2%
18 | Cc1ccc(-c2c[n+](Cc3ccc(Cl)c(Cl)c3)c3n2CCC3)cc1 | 17.6% | 25.3%
19 | CN[C@H]1CCc2cc(OC)c(OC)c(OC)c2-c2ccc(OC)c(=O)cc21 | 40.5% | -10.4%
20 | Cc1ccc(C2(c3ccc(C)cc3)CC2C(=O)Nc2ccc([N+](=O)[O-])cc2O)cc1 (stereo not given) | 11.3% | 19.4%
21 | CCCCCc1ccc(OCCOCCn2c[n+](C)c3ccccc32)c(CCCCC)c1 | 25.3% | 36.4% (active)
22 | CCN(C(=O)COC(=O)/C(=C/c1ccccc1)n1nnnc1C)C1CCCCC1 | 26.9% | 27%
23 | CCn1c(Cc2ccccc2)nnc1SCC(=O)Nc1ccc(N2CCOCC2)c(Cl)c1 | -0.44% | -2.29%
24 | Cc1cc(Br)ccc1NC(=O)c1cnc(N2CCN(c3ccccn3)CC2)c2ccccc12 | 15.6% | 15.2%
25 | CCC(=O)N1CCN(c2ccnc3cc(Cl)ccc23)CC1 | 29.1% | 9.02%
26 | CC(C)C(C)NC(=O)CSc1ccc(S(=O)(=O)N2CCOCC2)cn1 (stereo not given) | -6.95% | 8.39%
27 | CC(C(=O)c1ccc(-c2ccccc2)cc1)[n+]1ccccc1 (stereo not given) | 5.63% | 19.5%
28 | Cc1nc2ccccn2c1-c1ccnn1S(=O)(=O)c1ccc(F)cc1 | 3.74% | 12.3%
29 | Cc1cc(C(F)(F)F)c(C#N)c(SCC(=O)Nc2nc3ccccc3s2)n1 | 49.7% (active) | 37.2% (active)
30 | Cc1ccc(C)c(N2CCN(C(=O)C34CC5CC(C3)CC(n3nnc(C)n3)(C5)C4)CC2)c1 | 3.92% | 29.6% (active)
